Conditions in all cases: concentration: 1 μM, replicates: in singlicate; n = 1
In experiment [1] the test system is AAK1.
The test system of experiment [2] is ABL1-nonphosphorylated.
Experiment [3] has as its system ABL1-phosphorylated.
For experiment [4], the system named is ABL2.
Experiment [5] has as its system ACVR1B.
Experiment [6] has as its system ACVR1.
For experiment [7], the system named is ACVR2A.
Experiment [8] relates to ACVR2B.
In experiment [9] the test system is ACVRL1.
In experiment [10] the test system is T1, ADCK3.
T1 construct: gene CABC1

Each structure is given as a SMILES string.
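Also: KINOMEscan kinase panel screen.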

Regarding `Cc1ccc(O)cc1Nc1ccnc2cc(-c3ccc(CN4CCCCC4)o3)ccc12` [GW557777], the “%Inh” value in experiment [1] is reported as 10%; in experiment [2], 100%; in experiment [3] it was 99.9%; in [4], 100%; in [5], 79%; in experiment [6] it was 99.4%. Further, the “%Inh” value in experiment [7] is 18%; in [8] it was 94.7%; in experiment [9] it was 90.3%; in experiment [10], 4%.

In the case of `COc1cccc(C2=C(Nc3cccc(O)c3)C(=O)NC2=O)c1` [SB-390771], the “%Inh” value in [1] amounted to 38%; in [2], 0%; in [3] it was 4%; in experiment [4] it was 10%; in [5], 0%; in experiment [6], 18%. Further, the “%Inh” value was 0% in experiment [7], 6% in [8], 0% in experiment [9] and 5% in experiment [10].

Consider `CC(C)c1nc(-c2ccc(F)c(NS(=O)(=O)c3c(F)cccc3F)c2)c(-c2ccnc(Nc3ccc(N4CCOCC4)nc3)n2)s1` [GSK1804250], for which the “%Inh” value in [1] is on record as 7%; in experiment [2] it was 99.8%; in experiment [3], 98.8%; in [4], 99.3%; in [5], 91.9%; in experiment [6], 87%. Further, the “%Inh” value in experiment [7] was 0%; in experiment [8] it was 75%; in [9], 52%; in experiment [10] it was 99.4%.

In the case of `Cn1cc(-c2ccc3c(c2)CCN3C(=O)Cc2cc(F)cc(F)c2F)c2c(N)ncnc21` [GSK2634140], the “%Inh” value is on record as 0% in [1]; 82% in experiment [2]; 29% in [3]; 57% in experiment [4]; 15% in experiment [5]; 0% in experiment [6]. In addition, the “%Inh” value in experiment [7] came to 0%; in experiment [8] it was 0%; in [9], 0%; in experiment [10] it was 6%.

For the compound `Cc1cc(-c2c(-c3ccc(F)cc3)ncn2CCCN2CCOCC2)nc(N)n1` [SB-222517], the “%Inh” value in experiment [1] was 14%; in experiment [2] it was 37%; in experiment [3], 18%; in experiment [4] it was 0%; in experiment [5], 21%; in experiment [6] it was 0%. Moreover, the “%Inh” value is reported as 0% in [7], 0% in [8], 0% in experiment [9] and 1% in [10].

Consider `Cl.Cl.NC(CNC(=O)c1cc(Br)c(-c2ccnc3[nH]ccc23)s1)c1ccccc1` (stereo not shown) [GSK1322949], for which the “%Inh” value in [1] is listed as 82%; in experiment [2], 21%; in [3], 10%; in experiment [4] it was 25%; in experiment [5], 0%; in experiment [6], 38%. For the same compound, the “%Inh” value was 0% in [7], 10% in experiment [8], 0% in [9] and 40% in experiment [10].

With `COC(=O)Nc1nc2ccc(Oc3ccc(CC(=O)Nc4cc(C(F)(F)F)ccc4F)cc3)cc2[nH]1` [GW680903], the “%Inh” value in experiment [1] was 4%; in experiment [2], 35%; in [3], 0%; in [4], 34%; in experiment [5], 0%; in experiment [6], 9%. For the same compound, the “%Inh” value in experiment [7] was 0%; in experiment [8], 0%; in experiment [9], 0%; in experiment [10], 19%.

Regarding `Cc1cccc(Nc2nc(N[C@H]3CCCC[C@H]3N)ncc2C(N)=O)c1.Cl` [GSK986310], the “%Inh” value amounted to 55% in [1]; 0% in experiment [2]; 8% in [3]; 24% in experiment [4]; 0% in experiment [5]; 5% in [6]. Besides, the “%Inh” value in experiment [7] was 0%; in [8] it was 11%; in experiment [9], 0%; in [10], 17%.

As for `COc1cccc(-c2nc(-c3ccccc3)[nH]c2-c2ccncc2)c1` [SB-610250], the “%Inh” value in experiment [1] came to 2%; in [2], 0%; in [3] it was 8%; in [4], 27%; in [5], 0%; in experiment [6], 24%. Further, the “%Inh” value in experiment [7] amounted to 0%; in experiment [8], 0%; in experiment [9] it was 2%; in [10], 8%.

Take `CCn1cnc2c(NCc3ccccc3)ncnc21` [SKF-96418]: the “%Inh” value in [1] is given as 0%; in experiment [2], 21%; in experiment [3], 9%; in [4] it was 0%; in experiment [5] it was 0%; in experiment [6], 0%. Moreover, the “%Inh” value in experiment [7], in experiment [8], in experiment [9] and in experiment [10] was 0% throughout.

As for `CN(c1ccc2c(c1)nc(NCc1ccccc1)n2C)c1ccnc(Nc2ccc(CS(C)(=O)=O)cc2)n1.Cl` [GW811603], the “%Inh” value in experiment [1] is recorded as 16%; in experiment [2], 98.9%; in experiment [3], 66%; in [4] it was 54%; in [5], 0%; in experiment [6] it was 0%. The “%Inh” value in experiment [7], in [8], in experiment [9] and in experiment [10] was 0% throughout.

For the compound `CN(C)c1ncnc2nc[nH]c12` [SKF-31736], the “%Inh” value in experiment [1] was found to be 30%; in experiment [2] it was 38%; in [3] it was 27%; in experiment [4], 0%; in experiment [5] it was 0%; in [6], 1%. Further, the “%Inh” value in experiment [7], in [8], in [9] and in experiment [10] was 0% in each case.

For the compound `O=C(Nc1n[nH]c2nc(-c3ccccc3)ccc12)C1CC1` [SB-708999], the “%Inh” value in [1] turned out to be 100%; in [2], 62%; in [3] it was 41%; in experiment [4], 16%; in experiment [5] it was 22%; in experiment [6] it was 6%. Further, the “%Inh” value is given as 9% in experiment [7], 37% in [8], 0% in experiment [9] and 2% in experiment [10].

As for `Fc1cc(Cl)ccc1Nc1ccnc2cc(-c3ccc(CN4CCOCC4)o3)ccc12` [GW560109], the “%Inh” value in experiment [1] came to 0%; in experiment [2], 99.5%; in experiment [3], 99.8%; in experiment [4], 96.4%; in [5], 0%; in [6], 86%. Moreover, the “%Inh” value in [7] stood at 22%; in [8] it was 88%; in [9] it was 65%; in experiment [10], 0%.

On to `CCn1c(-c2nonc2N)nc2c(-c3ccccc3)ncc(OCCCN)c21.O=C(O)C(F)(F)F.O=C(O)C(F)(F)F` [GSK260205], for which the “%Inh” value in experiment [1] was 14%; in experiment [2] it was 0%; in experiment [3], 9%; in experiment [4], 16%; in [5], 61%; in experiment [6], 38%. Also, the “%Inh” value in experiment [7] came out at 0%; in experiment [8] it was 0%; in experiment [9], 0%; in [10], 46%.

On to `N#CC1(c2cccc(C(=O)Nc3cccc(Oc4ccc5nc(NC(=O)C6CC6)sc5n4)c3)c2)CC1`, for which the “%Inh” value in [1] amounted to 3%; in experiment [2], 100%; in experiment [3], 98.7%; in [4] it was 95%; in experiment [5] it was 0%; in experiment [6], 0%. Further, the “%Inh” value came to 3% in experiment [7], 1% in experiment [8], 0% in [9] and 40% in experiment [10].
